# In PubChem BioAssay (NCATS):
# Values without a mark were called inactive. Results filed as inconclusive are left out. Entries that show only a call come without a potency. Activity calls are given as the source filed them. Unless noted, calls come from the whole dose curve; as a rule, active = well fitted curve in the direction sought with a large enough effect; inconclusive = small, poorly fitted or top-dose-only effect, or another doubt; inactive = no such curve, though single readings can be large; an effect the other way counts as inactive or inconclusive.
# Columns and labels:
# [1] = molecular target: Muscarinic acetylcholine receptor M1 (Rattus norvegicus) (UniProt P08482); assay: qHTS Assay for Antagonists of Acetylcholine Muscarinic M1 Receptor: Kinetic Measurement of Intracellular Calcium Response (AID 943); note: nearly all actives have a fitted effect of over 75% in size; note: potency is the fitted concentration of half-maximal effect
# Method in brief: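 Rat M1-CHO cells, 2000/well, overnight → Fluo-4 no-wash dye with probenecid, 1 h 37C → compound 10 min, room temp → basal read 6 s → carbachol EC80 (100 nM) → 4 min kinetic read; peak/basal.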
# [2] = molecular target: Muscarinic acetylcholine receptor M1 (Rattus norvegicus) (UniProt P08482); assay: qHTS Assay for Antagonists of Acetylcholine Muscarinic M1 Receptor: Measurement of IP-One Response (AID 944); note: nearly all actives have a fitted effect of over 75% in size; note: potency is the fitted concentration of half-maximal effect
# Method in brief: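 M1-CHO (rat), 2000 cells/well, overnight recovery; cpd 10 min; carbachol EC80 (200 nM), 30 min, HEPES buffer + 50 mM LiCl pH 7.4; IP-One HTRF, Ex 337, Em 620/665 nm.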
# [3] = Confirmation and Secondary Assay for Modulators of Hemoglobin Beta Chain Splicing at IVS2 654 locus (AID 910);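 note: HeLa cells stably carrying EGFP split by mutant beta-globin IVS2-654 intron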
# Method in brief: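 Readout: per-well total peak green fluorescence (488 nm ex, 500–520 nm em) from objects 5–250 µm, reflecting correct splicing of an EGFP-654 reporter. Compounds were applied for 2 days at 37 °C to overnight-plated HeLa EGFP-654 cells; controls were DMSO and 500 nM IVS2-654 PNA.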
# [4] = Confirmation and Secondary Assay for Modulators of Hemoglobin Beta Chain Splicing at IVS2 705 locus (AID 930);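 note: HeLa cells stably expressing the EGFP-705 splicing reporter; GFP fluorescence per well restored by corrected splicing of the IVS2-705 intron in EGFP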
# Method in brief: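 Read-out: total peak GFP fluorescence per well (488 nm excitation, 500-520 nm emission) by laser-scanning cytometry. Cells: HeLa EGFP-705 splicing reporter, 2 days compound exposure in Optimem/2% FCS.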
# [5] = qHTS Assay for Identification of Small Molecule Antagonists for NFkB Signaling Pathway (AID 895; active = well fitted inhibition curve with a large enough effect in the signal ratio, with a control signal flat, not every such curve was filed as active; the % refers to the signal ratio; note: potency is the fitted concentration of half-maximal effect)
# Method in brief: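 Beta-lactamase reporter read-out (460 and 530 nm emission ratio, 405 nm excitation, 2 hrs substrate loading RT) after 5 hr stimulation with 10 pM TNF alpha in compound-treated NFkB-bla ME-180 cells in low-serum medium.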
# [6] = molecular target: Cytochrome P450 2C9 (Homo sapiens) (UniProt P11712); assay: qHTS Assay for Inhibitors and Substrates of Cytochrome P450 2C9 (AID 883); note: nearly all actives have a fitted effect of over 60% in size; note: potency is the fitted concentration of half-maximal effect
# Method in brief: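 Turnover of Luciferin-H (100uM, KM) by 10nM human CYP2C9 was measured over 60 min at 37C with NADPH regeneration; inhibitors and some substrates reduce luminescence. Data normalized to sulphaphenazole 57uM.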
# [7] = molecular target: ATP-dependent 6-phosphofructokinase (Trypanosoma brucei brucei) (UniProt O15648); assay: qHTS Assay to Find Inhibitors of T. brucei phosphofructokinase: hit validation (AID 492961);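 note: luminescence reports ADP formed as PFK phosphorylates fructose-6-phosphate with ATP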
# Method in brief: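 Measures ADP output of PFK (1.25 nM) at 0.1 mM ATP, 0.5 mM F6P, pH 8.0 TEA buffer with 5 mM MgCl2. No-enzyme wells define full inhibition; uninhibited enzyme wells define zero.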
# [8] = qHTS profiling for inhibitors of Plasmodium falciparum proliferation (AID 504749); note: nearly all actives have a fitted effect of over 60% in size; conditions: P. falciparum in erythrocytes, SYBR Green DNA, 72 h, at 28.7 µM (top of the series)
# Method in brief: (§1)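 Infected RBCs, 0.3% parasitemia/2.5% Hct final; cpd 72 h, 37 C, 5% CO2; lysis buffer with saponin/triton/SYBR Green I, o/n RT dark; FI 485/535; norm. to artemisinin (0.29 uM) and DMSO.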
# [9] = test system: 3D7; assay: as above; conditions: P. falciparum in erythrocytes, SYBR Green DNA, 72 h; series mostly up to 28.7 µM
# Method in brief: as §1
# [10] = test system: CP192; assay: as above; conditions: P. falciparum in erythrocytes, SYBR Green DNA, 72 h; series mostly up to 28.7 µM
# Method in brief: as §1
# [11] = test system: CP201; assay: as above; conditions: P. falciparum in erythrocytes, SYBR Green DNA, 72 h; series mostly up to 28.7 µM
# Method in brief: as §1
# [12] = test system: DIV14; assay: as above; conditions: P. falciparum in erythrocytes, SYBR Green DNA, 72 h; series mostly up to 28.7 µM
# Method in brief: as §1
# [13] = test system: DIV17; assay: as above; conditions: P. falciparum in erythrocytes, SYBR Green DNA, 72 h; series mostly up to 28.7 µM
# Method in brief: as §1
# [14] = test system: GB4; assay: as above; conditions: P. falciparum in erythrocytes, SYBR Green DNA, 72 h; series mostly up to 28.7 µM
# Method in brief: as §1
# [15] = test system: P94_40; assay: as above; conditions: P. falciparum in erythrocytes, SYBR Green DNA, 72 h; series mostly up to 28.7 µM
# Method in brief: as §1
# [16] = test system: PC49; assay: as above; conditions: P. falciparum in erythrocytes, SYBR Green DNA, 72 h; series mostly up to 28.7 µM
# Method in brief: as §1
# [17] = molecular target: Cytochrome P450 3A4 (Homo sapiens) (UniProt P08684); assay: qHTS Assay for Inhibitors and Substrates of Cytochrome P450 3A4 (AID 884); note: nearly all actives have a fitted effect of over 50% in size; note: potency is the fitted concentration of half-maximal effect
# Method in brief: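 20 nM human CYP3A4 with 25 uM Luciferin-PPXE (at KM) in 200 mM KPO4, preincubated 10 min with compound; NADPH regeneration started a 60 min RT reaction. Luciferin detected by luminescence, normalized to 57 uM ketoconazole as full inhibition.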
# [18] = molecular target: Cytochrome P450 2C19 (Homo sapiens) (UniProt P33261); assay: qHTS Assay for Inhibitors and Substrates of Cytochrome P450 2C19 (AID 899); note: nearly all actives have a fitted effect of over 60% in size; note: potency is the fitted concentration of half-maximal effect
# Method in brief: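 Reactions contain 5nM enzyme, 10uM Luciferin-H EGE (KM) and 50mM KPO4; compound preincubates 10 min at 37C, NADPH regeneration starts turnover for 60 min. Luminescence after detection reagent gives activity.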
# [19] = molecular target: Cytochrome P450 2D6 (Homo sapiens) (UniProt P10635); assay: qHTS Assay for Inhibitors and Substrates of Cytochrome P450 2D6 (AID 891);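 note: luciferin methyl ether substrate demethylated by CYP2D6 with NADPH regeneration; nearly all actives have a fitted effect of over 60% in size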
# Method in brief: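 Human CYP2D6 (5 nM) with 30 uM Luciferin-ME EGE (at Km) in 100 mM KPO4, compound preincubated 10 min, then NADPH regeneration system for 60 min at room temperature. Luciferin read by luminescence; normalized to 1.43 uM quinidine.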
# [20] = molecular target: Glutathione peroxidase 1 (Homo sapiens) (UniProt P07203); assay: Primary qHTS Assay for Inhibitors of Recombinant Selenoprotein Glutathione Peroxidase 1 (GPX1) (AID 1845191); note: nearly all actives have a fitted effect of over 65% in size
# Method in brief: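 10 nM GPX1 + cpd, 30 min RT; start w/ 1 mM GSH, 0.5 mM cumene hydroperoxide, 0.5 mM NADPH, 100 nM GR, 0.01% BSA; buffer 50 mM Tris-HCl pH 7.5, 2 mM EDTA, 150 mM NaCl; Fl 340/450, 0 & 15 min.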
# Muscarinic acetylcholine receptor M1 (Rattus norvegicus), sequence (P08482 whole entry, looked up): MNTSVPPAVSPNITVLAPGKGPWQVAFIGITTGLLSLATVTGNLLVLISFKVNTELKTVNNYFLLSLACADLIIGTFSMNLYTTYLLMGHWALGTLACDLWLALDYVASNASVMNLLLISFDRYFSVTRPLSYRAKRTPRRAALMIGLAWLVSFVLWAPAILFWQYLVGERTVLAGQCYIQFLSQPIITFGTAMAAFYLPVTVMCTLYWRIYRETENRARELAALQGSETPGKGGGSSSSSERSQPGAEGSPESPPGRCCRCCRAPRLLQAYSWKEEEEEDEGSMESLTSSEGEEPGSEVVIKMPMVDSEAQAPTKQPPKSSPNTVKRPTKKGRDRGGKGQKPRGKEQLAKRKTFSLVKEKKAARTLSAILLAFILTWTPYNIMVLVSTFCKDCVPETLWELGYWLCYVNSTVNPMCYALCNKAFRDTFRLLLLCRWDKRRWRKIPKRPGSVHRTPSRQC
# Cytochrome P450 2C9 (Homo sapiens), sequence (P11712 whole entry, looked up): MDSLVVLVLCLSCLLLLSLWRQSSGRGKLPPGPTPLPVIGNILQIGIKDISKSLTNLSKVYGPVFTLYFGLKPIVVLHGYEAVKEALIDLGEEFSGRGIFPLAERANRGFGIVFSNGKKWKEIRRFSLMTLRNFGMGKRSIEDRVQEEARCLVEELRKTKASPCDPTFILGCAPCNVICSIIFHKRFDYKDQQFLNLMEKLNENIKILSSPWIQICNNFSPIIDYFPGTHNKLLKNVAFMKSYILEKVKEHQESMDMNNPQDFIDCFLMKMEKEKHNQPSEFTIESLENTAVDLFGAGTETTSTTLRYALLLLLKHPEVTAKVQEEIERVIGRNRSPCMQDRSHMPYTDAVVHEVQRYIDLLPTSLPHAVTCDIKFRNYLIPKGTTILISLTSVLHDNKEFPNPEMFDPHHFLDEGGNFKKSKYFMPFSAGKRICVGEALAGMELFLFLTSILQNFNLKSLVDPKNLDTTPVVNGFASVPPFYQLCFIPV
# Cytochrome P450 2C19 (Homo sapiens), sequence (P33261 whole entry, looked up): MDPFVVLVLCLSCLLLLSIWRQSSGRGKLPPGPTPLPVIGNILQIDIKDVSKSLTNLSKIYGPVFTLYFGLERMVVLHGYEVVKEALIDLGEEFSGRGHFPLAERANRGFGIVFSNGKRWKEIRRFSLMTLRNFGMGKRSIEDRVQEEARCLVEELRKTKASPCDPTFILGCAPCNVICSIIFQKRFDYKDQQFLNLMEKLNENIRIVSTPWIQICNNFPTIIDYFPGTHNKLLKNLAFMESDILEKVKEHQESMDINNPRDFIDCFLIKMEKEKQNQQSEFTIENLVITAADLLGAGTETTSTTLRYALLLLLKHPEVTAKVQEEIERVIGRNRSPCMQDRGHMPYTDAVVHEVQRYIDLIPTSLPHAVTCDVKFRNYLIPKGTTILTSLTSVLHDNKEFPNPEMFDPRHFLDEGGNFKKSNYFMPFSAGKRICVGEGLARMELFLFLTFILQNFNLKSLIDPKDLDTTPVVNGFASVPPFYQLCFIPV
# Cytochrome P450 3A4 (Homo sapiens), sequence (P08684 whole entry, looked up): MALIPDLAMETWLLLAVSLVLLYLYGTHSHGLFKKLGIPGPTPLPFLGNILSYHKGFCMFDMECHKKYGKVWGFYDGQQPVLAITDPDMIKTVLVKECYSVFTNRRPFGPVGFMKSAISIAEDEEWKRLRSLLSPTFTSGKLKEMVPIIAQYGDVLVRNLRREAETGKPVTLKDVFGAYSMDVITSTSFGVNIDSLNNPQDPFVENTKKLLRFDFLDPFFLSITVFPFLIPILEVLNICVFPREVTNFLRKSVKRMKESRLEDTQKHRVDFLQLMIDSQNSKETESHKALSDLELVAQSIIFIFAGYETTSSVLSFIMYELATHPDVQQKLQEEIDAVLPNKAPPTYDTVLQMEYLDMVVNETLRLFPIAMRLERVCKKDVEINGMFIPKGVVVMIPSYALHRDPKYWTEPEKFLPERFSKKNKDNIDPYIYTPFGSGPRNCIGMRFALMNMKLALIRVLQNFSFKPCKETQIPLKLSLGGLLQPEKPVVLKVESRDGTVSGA
# Cytochrome P450 2D6 (Homo sapiens), sequence (P10635 whole entry, looked up): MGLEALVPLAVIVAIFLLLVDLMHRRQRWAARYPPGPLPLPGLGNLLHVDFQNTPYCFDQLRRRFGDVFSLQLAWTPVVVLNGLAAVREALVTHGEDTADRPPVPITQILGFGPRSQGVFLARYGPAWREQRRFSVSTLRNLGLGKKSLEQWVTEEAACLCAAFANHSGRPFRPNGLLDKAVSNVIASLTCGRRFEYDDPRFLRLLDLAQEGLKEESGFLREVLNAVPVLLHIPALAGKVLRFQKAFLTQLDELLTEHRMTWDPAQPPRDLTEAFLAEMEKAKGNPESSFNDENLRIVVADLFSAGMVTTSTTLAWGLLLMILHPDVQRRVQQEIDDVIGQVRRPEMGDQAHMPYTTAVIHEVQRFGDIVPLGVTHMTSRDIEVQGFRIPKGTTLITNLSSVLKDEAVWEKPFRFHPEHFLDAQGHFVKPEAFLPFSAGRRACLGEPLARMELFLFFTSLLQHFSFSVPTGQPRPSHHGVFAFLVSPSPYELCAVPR
# ATP-dependent 6-phosphofructokinase (Trypanosoma brucei brucei), sequence (O15648 whole entry, looked up): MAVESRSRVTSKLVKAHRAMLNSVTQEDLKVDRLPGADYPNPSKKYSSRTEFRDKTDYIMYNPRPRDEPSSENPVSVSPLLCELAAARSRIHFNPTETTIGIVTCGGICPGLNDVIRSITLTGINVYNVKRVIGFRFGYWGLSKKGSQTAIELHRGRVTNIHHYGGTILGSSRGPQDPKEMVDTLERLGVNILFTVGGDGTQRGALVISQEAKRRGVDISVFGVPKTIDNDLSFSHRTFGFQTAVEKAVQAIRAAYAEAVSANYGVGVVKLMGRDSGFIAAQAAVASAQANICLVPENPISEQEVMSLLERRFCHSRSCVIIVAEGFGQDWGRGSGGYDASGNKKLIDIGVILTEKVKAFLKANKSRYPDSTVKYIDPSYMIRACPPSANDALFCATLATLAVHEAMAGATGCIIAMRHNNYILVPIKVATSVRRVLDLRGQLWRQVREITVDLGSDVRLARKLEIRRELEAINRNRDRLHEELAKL
# Glutathione peroxidase 1 (Homo sapiens), sequence (P07203 whole entry, looked up): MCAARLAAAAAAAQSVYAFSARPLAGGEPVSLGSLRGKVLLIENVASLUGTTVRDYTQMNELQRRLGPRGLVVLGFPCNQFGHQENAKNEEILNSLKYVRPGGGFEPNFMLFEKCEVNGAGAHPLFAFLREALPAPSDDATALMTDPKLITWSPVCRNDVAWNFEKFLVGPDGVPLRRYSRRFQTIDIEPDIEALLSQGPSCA
structure (smiles),measurement,setting,value
CNCC[C@H](Oc1ccccc1OC)c1ccccc1,Potency,[1],14.1 µM (active)
same,Potency,[2],11.2 µM (active)
CCN(Cc1ccncc1)C(=O)[C@@H](CO)c1ccccc1,outcome,[3],inactive
same,outcome,[4],inactive
N[C@]1(C(=O)O)CCc2cc(C(=O)O)ccc21,Potency,[5],inactive
same,Potency,[1],inactive
same,Potency,[2],inactive
N[C@H](CCC(=O)N[C@H](CSN=O)C(=O)NCC(=O)O)C(=O)O,Potency,[6],5.01 µM (active)
same,Potency,[5],inactive
same,Potency,[1],inactive
COC(=O)[C@@H]1[C@@H]2C[C@H]3c4[nH]c5ccccc5c4CCN3C[C@@H]2CC[C@@H]1O,outcome,[7],inactive
same,"activity, negative = inhibition",[8]; parasite line A,13.9%
same,"activity, negative = inhibition",[8]; parasite line B,-2.77%
same,Potency,[9],inactive
same,Potency,[10],inactive
same,Potency,[11],inactive
same,Potency,[12],inactive
same,Potency,[13],inactive
same,Potency,[14],inactive
same,Potency,[15],inactive
same,Potency,[16],inactive
C[C@H](N=C(NC#N)Nc1ccncc1)C(C)(C)C,Potency,[1],inactive
same,Potency,[2],inactive
COc1ccccc1NC(=O)Nc1nc(-c2cccnc2)nc2ccccc12,Potency,[1],inactive
same,Potency,[2],inactive
S=C(S)O[C@@H]1C[C@@H]2C[C@H]1[C@@H]1CCC[C@H]21,Potency,[6],3.98 µM (active)
same,Potency,[17],3.98 µM (active)
same,Potency,[5],inactive
same,Potency,[2],inactive
CC(C)(C)NC[C@H](O)COc1cccc2[nH]c(=O)[nH]c12,Potency,[5],inactive
same,Potency,[2],inactive
CC[N+](C)(CC)CCC[n+]1c(-c2ccccc2)c2cc(N)ccc2c2ccc(N)cc21,Potency,[18],1.58 µM (active)
CCC(=O)N[C@@H]1Cc2ccccc2[C@@H](c2ccccc2)C1,Potency,[18],7.94 µM (active)
CC(C)NC[C@H](O)c1ccc(NS(C)(=O)=O)cc1,Potency,[5],inactive
same,Potency,[18],inactive
same,Potency,[2],inactive
O=C(NCCNC[C@@H](O)COc1ccc(O)cc1)N1CCOCC1,Potency,[2],inactive
C[C@@H]1C[C@@H]2[C@H]3CCC4=CC(=O)C=C[C@]4(C)[C@]3(F)[C@@H](O)C[C@@]2(C)[C@@]1(O)C(=O)CO,Potency,[5],0.01 µM (active)
NC[C@](O)(CS(=O)(=O)O)c1ccc(Cl)cc1,Potency,[6],inactive
same,Potency,[19],inactive
same,Potency,[18],inactive
same,Potency,[1],inactive
same,Potency,[2],inactive
CC(C)NC[C@@H](O)COc1ccc(CCOCC2CC2)cc1,Potency,[6],0.631 µM (active)
same,Potency,[2],inactive
CC(N)=NCCC[C@H](N)C(=O)O,Potency,[1],inactive
same,Potency,[2],inactive
N[C@H](Cc1cnc[nH]1)C(=O)O,Potency,[17],inactive
same,Potency,[20],inactive
CC(N)=NCCCC[C@H](N)C(=O)O,Potency,[6],inactive
same,Potency,[17],inactive
same,Potency,[1],inactive
same,Potency,[2],inactive
C=C[C@H](N)CCC(=O)O,Potency,[6],inactive
same,Potency,[17],inactive
same,Potency,[19],inactive
same,Potency,[18],inactive
same,outcome,[3],inactive
same,outcome,[4],inactive
same,Potency,[1],inactive
same,Potency,[2],inactive
